“And” between values parts separate entries of the source, which are not always exact repeats. Equal values may be shown once. Values without a mark were called inactive. The rule behind the calls is not given here.

Here are results for 39 molecules from PubChem BioAssay.

Chain of Lethal factor (Bacillus anthracis) (P15917 whole entry, looked up): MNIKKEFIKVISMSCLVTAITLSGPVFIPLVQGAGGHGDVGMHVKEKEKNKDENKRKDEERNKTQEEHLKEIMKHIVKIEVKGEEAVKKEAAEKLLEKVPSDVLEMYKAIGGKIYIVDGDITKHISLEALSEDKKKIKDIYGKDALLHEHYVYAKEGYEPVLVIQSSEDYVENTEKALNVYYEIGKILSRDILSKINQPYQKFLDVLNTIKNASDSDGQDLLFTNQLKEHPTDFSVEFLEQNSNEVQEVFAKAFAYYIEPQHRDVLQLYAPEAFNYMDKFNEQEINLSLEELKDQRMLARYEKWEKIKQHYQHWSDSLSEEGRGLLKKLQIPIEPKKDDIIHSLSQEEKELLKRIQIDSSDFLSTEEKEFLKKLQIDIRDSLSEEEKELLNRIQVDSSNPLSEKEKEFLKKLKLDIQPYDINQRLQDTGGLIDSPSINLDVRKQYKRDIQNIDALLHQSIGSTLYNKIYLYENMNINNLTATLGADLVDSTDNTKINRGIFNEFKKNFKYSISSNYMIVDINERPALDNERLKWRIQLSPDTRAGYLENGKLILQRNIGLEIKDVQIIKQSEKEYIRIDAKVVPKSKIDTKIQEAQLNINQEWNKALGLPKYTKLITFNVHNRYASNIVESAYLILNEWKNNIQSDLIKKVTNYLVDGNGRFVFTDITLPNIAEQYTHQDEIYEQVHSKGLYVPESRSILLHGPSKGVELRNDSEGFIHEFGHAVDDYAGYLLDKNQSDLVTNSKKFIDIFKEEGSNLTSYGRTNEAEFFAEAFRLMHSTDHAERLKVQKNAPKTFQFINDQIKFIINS

This assay concerns the target Lethal factor (Bacillus anthracis) (UniProt P15917). Kind of assay: Lethal factor protease inhibitors, Bacillus anthracis, multiplex microsphere cleavage assay, validation set (AID 588461). Conditions: flow cytometry, at 10 µM, stronger effect = higher value. On the technique in general: A flow cytometer gives signals particle by particle.
Turning to `COCC1CCCN(Cc2cn[nH]c2-c2cc3ccccc3o2)C1` (centres undefined), the inhibition is -3.9%.

In the case of `O=C(c1ccc(O)cc1)c1ccc(O)cc1O`, the inhibition is -0.6%.

For the molecule `O=C(/C=C/Sc1ccccc1)c1ccccc1`, the inhibition is -4.1%.

For the molecule `CC1(C)c2ccccc2N2CC(=O)NC21/C=C/c1ccco1` (centres undefined), the inhibition was 0.4%.

As to `COC(=O)c1ccc(NC(=O)C23CCC(C)(C(=O)O2)C3(C)C)cc1` (centres undefined), the inhibition was 2.4%.

`CC(=O)C1=C(Nc2ccc(C)cc2)CC(C)(O)C(C(C)=O)C1c1ccco1` (centres undefined): the inhibition was -2.3%.

Consider `CCOc1ccc(C(=O)Nc2ccc(N3CCN(C(C)=O)CC3)cc2)cc1[N+](=O)[O-]`, for which the inhibition was 0.9%.

Take `CC12CN3CC(C)(CN(C1)C3c1ccc(Cl)cc1Cl)C2=O` (centres undefined): the inhibition is 0.1%.

On to `COc1cc(C)nc(-n2nc(C)cc2OC)n1`, for which the inhibition is -4.9%.

With `Cc1ccc(C(=O)NC(=S)NCCCN2CCOCC2)cc1`, the inhibition is 6.1%.

`Cc1ccccc1N1C(N)=NC(N)=NC1(C)C`: the inhibition is 6.8%.

As to `COC(=O)c1ccc(-c2ncc(-c3cccc4ccccc34)o2)cc1`, the inhibition is 4.9%.

`COc1cccc(=O)c2c(C)n(CC(=O)c3ccccc3)c(C)c12`: the inhibition is -9.8%.

With `CCc1ccc(/C=C2\SC(=S)N(CCC(=O)N3CCN(C)CC3)C2=O)cc1`, the inhibition is 4.9%.

Consider `Cc1cc(C(C)(C)C)c(O)c(C)c1CC1=NCCN1`, for which the inhibition was 3.7%.

With `COc1ccc(-c2nc3c(=O)n(C)c(=O)[nH]c3n2CCc2ccccc2)cc1`, the inhibition was -1.2%.

Take `Cc1ccc2c(c1)C(O)(CC(=O)/C=C/C=C/c1ccccc1)C(=O)N2` (centres undefined): the inhibition was -8.4%.

For `CCCCNc1cc(C(=O)O)cc(S(N)(=O)=O)c1Oc1ccccc1`, the inhibition was -3.2%.

On to `CC(C)(C)C(=O)N1CCCC1C(=O)O` (centres undefined), for which the inhibition was -0.9%.

Turning to `CSCC[C@H](NC(=O)OC(C)(C)C)C(=O)N1CCC(C(=O)N[C@@H](C)C(=O)O)CC1`, the inhibition is -4.2%.

As to `CCN(CC)CCNC(=O)c1ccc(NC(C)=O)cc1`, the inhibition is -6.2% and -1.6%.

Take `O=C(CCCC(=O)OCC1CCCO1)OCC1CCCO1` (centres undefined): the inhibition was -1.6%.

On to `N#CCC(N)=C(C#N)C#N`, for which the inhibition was -6%.

As to `CC(C)(C)c1csc(N/N=C/c2cccnc2)n1`, the inhibition was 0.6%.

With `O=C(NCc1ccc2c(c1)OCO2)c1ccc2c(c1)OCCO2`, the inhibition is -0.5%.

For the molecule `O[C@H]1COC2C1OC[C@@H]2O` (some centres undefined), the inhibition is 0%.

For `CN(C)[C@@H]1C(=O)C(C(N)=O)=C(O)[C@@]2(O)C(=O)C3=C(O)c4c(O)ccc(Cl)c4[C@@H](O)[C@H]3C[C@@H]12`, the inhibition is -4.5%.

`CC1COc2c(N3CCN(C)CC3)c(F)cc3c(=O)c(C(=O)O)cn1c23` (centres undefined): the inhibition was 3.1%.

For `NC(N)=NC(N)=Nc1ccc2ccccc2c1`, the inhibition is 1.8%.

With `CC(C)(C)C(=O)NC(=S)NNC(=O)c1ccncc1`, the inhibition was -3.3%.

`COc1ccc(NC(=O)N2CCCCC2c2cccnc2)cc1` (centres undefined): the inhibition was -0.9%.

Regarding `Cc1ccc(C(=O)COC(=O)c2cccc(N3C(=O)c4c(C)nc5ccccc5c4C3=O)c2)cc1C`, the inhibition is -0.1%.

Regarding `CN(C)C(=O)CCCCCCCCC(=O)N(C)C`, the inhibition was -5.5%.

Take `COc1ccc(CCNc2ncnc3c2[nH]c2cc(OC)c(OC)cc23)cc1OC`: the inhibition was -0.7%.

`NCc1ccccc1COc1ccccc1`: the inhibition is -1.7%.

Consider `CCOc1ccc(C(NC(C)=O)c2ccc(OC)c(OC)c2)cc1` (centres undefined), for which the inhibition is 5.8%.

Consider `COC(=O)C1=CN(Cc2cccs2)C=C(C(=O)OC)C1c1cccc(Cl)c1`, for which the inhibition is -4%.

In the case of `CCNCCC(CCC(C)C)c1ccc2c(c1)OCO2` (centres undefined), the inhibition was -0.1%.

On to `Cn1c(=O)[nH]c2nnc(-c3ccc(Cl)c(Cl)c3)nc2c1=O`, for which the inhibition was -4.1%.

As usually defined, the inhibition is the relative decrease from the control value, in per cent.
